According to PubChem BioAssay AID1578 (Sanford-Burnham Center for Chemical Genomics, 2009):
Out of some 290,000 compounds screened, about 3,000 (1%) were called active. No stated cut-off is given here; in the data, active means inhibition mostly above about 36% (no sharp cut-off); inactive means mostly below about 34%. The entries come from a sample that favours actives as a whole.

experiment: NOD1 signaling inhibitors, primary screen, cell-based, luminescence, uHTS (AID 1578); details: NOD1-driven NF-kB luciferase reporter cells, at 4 µM, active compounds read high;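 further: HEK-293T reporter cells stimulated with the NOD1 agonist gamma-tri-DAP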

Structure (SMILES)	inhibition
Cc1ccc(OCC(O)CNC2CCCC2)cc1C (configuration not stated)	62.6% (active)
CC(C)c1ccc2c(c1)C1Cc3ccccc3C1N2 (configuration not stated)	-15.3% (inactive)
Cc1ccc(CS(=O)(=O)CCC(=O)NCCN2CCCC2)cc1	-7.3% (inactive)
CCN(CC)S(=O)(=O)c1ccc2oc(C(=O)NCCCN3CCOCC3)c(C)c2c1	-9.1% (inactive)
COc1ccccc1C(=O)Nc1ccccc1C(=O)N1C(C)CCCC1C (configuration not stated)	-5% (inactive)
CC(=O)c1c(O)c2ccccc2n(C(C)C)c1=O	12% (inactive)
O=C(CSc1nnnn1-c1ccccc1)Nc1ccccc1	-15.6% (inactive)
CC(C)[N+]1=C2C=CC=CC=C2SC12C([N+](=O)[O-])=CC(=[N+]([O-])[O-])C=C2[N+](=O)[O-] (configuration not stated)	-8.1% (inactive)
Cn1cc(Br)c(C(=O)n2cc(Br)cn2)n1	-7.4% (inactive)
CCC(=O)Nc1nc2nc(-c3ccccc3)cc(=O)n2[nH]1	0.3% (inactive)
CCN(CC)S(=O)(=O)c1ccc(N=Cc2c(C)c(C#N)c(=O)n(C)c2O)cc1	-9.8% (inactive)
CCOc1ccc(NS(=O)(=O)c2ccc(NS(=O)(=O)c3cccs3)cc2)cc1	-17.3% (inactive)
O=S(=O)(NCCN1CCOCC1)c1ccc(-c2ccc(S(=O)(=O)NCCN3CCOCC3)cc2)cc1	-11.2% (inactive)
O=C(/C=C/c1ccccc1)Nc1cc(NC(=O)/C=C/c2ccccc2)cc(C(=O)O)c1	-29.4% (inactive)
Cc1ccc([N+](=O)[O-])cc1NC(=O)CN(C1CCCCC1)S(=O)(=O)c1ccc(Cl)cc1	-5% (inactive)
CC1Cc2cc(S(=O)(=O)NCc3ccccc3)ccc2N1C(=O)C1CC1 (configuration not stated)	-4.7% (inactive)
COc1ccc(N/C=C/C(=O)c2ccccc2)cc1	-59% (inactive)
O=C(CSc1cccc2cccnc12)N/N=C/c1cccnc1	80% (active)
O=S1(=O)CCC(S(=O)(=O)N2CCCCCC2)C1 (configuration not stated)	98.1% (active)
Cc1nc(N2CCN(c3ccccn3)CC2)c2c(C)c(C(=O)N3CCN(c4cccc(Cl)c4)CC3)sc2n1	18% (inactive)
N/C(=N\NC(=O)c1sccc1OCc1ccc(Cl)cc1Cl)c1ccccn1	-6% (inactive)
COCCn1c(=NC(=O)/C=C/c2ccccc2)sc2cc(NC(C)=O)ccc21	-16.2% (inactive)
Cc1ccc(S(=O)(=O)NCc2ccc(C(=O)N3CCN(c4ccccc4)CC3)cc2)cc1	15.5% (inactive)
Cn1c(CNC(=O)c2ccc(F)cc2)cc2ccccc21	-17.9% (inactive)
COc1cccc2c1cc1c(=O)n(CC(=O)N3CCCCCC3)nc(C)n12	-16% (inactive)

Structure (SMILES)	inhibition
Cc1ccccc1CC(=O)N1CCCC(CCC(=O)N2CCN(c3ccccn3)CC2)C1 (configuration not stated)	-12.6% (inactive)
Cc1occc1C(=O)Nc1ccc2c(c1)OCCO2	-15% (inactive)
Nc1nc(SCC(=O)Nc2ncc(C(F)(F)F)cc2Cl)n[nH]1	65.2% (active)
Cc1cc(C(=O)NCC2COc3ccccc3O2)c2ccccc2n1 (configuration not stated)	-14.4% (inactive)
COc1cc(/C=C/c2ccc3c(Br)cc(Br)c(O)c3n2)ccc1O	79.9% (active)
CCOC(=O)c1ccc(N/N=C/c2cc(Br)cc([N+](=O)[O-])c2O)cc1	97.2% (active)
O=C(NCc1nc(-c2ccc(C(F)(F)F)cc2)no1)Nc1cc(Cl)cc(Cl)c1	44.1% (active)
Cc1ccc(/C=N/N(C)C2=NS(=O)(=O)c3ccccc32)cc1	5% (inactive)
CCN(CC)S(=O)(=O)c1cc(NC(=O)CCCOc2ccc(C(C)=O)cc2)ccc1C	6.3% (inactive)
CCOC(=O)c1sc(N(Cc2ccccc2)C(=O)COC(=O)c2ccccc2O)nc1C	-48% (inactive)
Nc1ncc(-c2ccccc2)c(-c2ccc(OCc3ccccc3)cc2O)n1	2.3% (inactive)
O=C(Cn1ncc(Cl)c(Cl)c1=O)N1CCOCC1	6.8% (inactive)
Cc1ccc(C(=O)n2c3ccccc3c3ccccc32)cc1	7.1% (inactive)
CCc1nnc(NC(=O)CC23CC4CC(CC(Br)(C4)C2)C3)s1	-2.7% (inactive)
CC(C)c1nnc(NC(=O)c2ccc3c(c2)OCO3)s1	62.9% (active)
COc1ccc2c(c1)c(CC(=O)Nc1ccc(C)cc1)c(C)n2C(=O)c1ccc(Cl)cc1	24.5% (inactive)
CN(C1CCCCC1)S(=O)(=O)c1ccc(NC(=O)c2ccco2)cc1	1.3% (inactive)
O=S(=O)(Nc1cc(Sc2cccc3cccnc23)c(O)c2ccccc12)c1ccc(F)cc1	-23.7% (inactive)
CCOC(=O)c1c(-c2ccc(C)cc2)csc1NC1=NS(=O)(=O)c2ccccc21	24% (inactive)
S=C(Nc1ccccc1)N1CCOCCOCCN(C(=S)Nc2ccccc2)CCOCCOCC1	-11% (inactive)
COc1cccc(-c2cc(C(F)(F)F)nc(-n3cncn3)n2)c1	97.6% (active)
Cc1cc(N2CCN(c3nc(-c4ccccc4)cs3)CC2)c2ccccc2n1	-3.1% (inactive)
COc1ccc(-n2cc(CNC3CCC(O)CC3)c(-c3cccc(F)c3)n2)cc1 (configuration not stated)	51.1% (active)
Cc1ccc(CN2CCN(CCCn3cccn3)CC2CCO)cc1 (configuration not stated)	-31% (inactive)
COc1cc(OC)cc(C(=O)NC2CC(C)(C)NC(C)(C)C2)c1	83% (active)

Structure (SMILES)	inhibition
COc1ccc(Cc2nc3ccc(C(=O)N4CCCC4)cc3o2)cc1OC	1.3% (inactive)
CN(C)CCCN(Cc1cc2cc3c(cc2[nH]c1=O)OCO3)C(=S)Nc1ccccc1	-23.7% (inactive)
COc1ccc(S(=O)(=O)NCCc2c(C)nn(C)c2Oc2ccccc2)cc1	-4.8% (inactive)
O/N=C/c1ccccc1Oc1ccccc1	22.6% (inactive)
O=C1CSC(c2ccccc2F)N1CCN1CCCCC1 (configuration not stated)	-19% (inactive)
O=c1[nH]c(/C(Cl)=C/c2c(F)cccc2Cl)nc2cc(Cl)ccc12	25.9% (inactive)
Cc1ccc(CC(=O)Nc2ncc([N+](=O)[O-])s2)cc1	-37.4% (inactive)
O=C(NCc1ccccc1)c1ccc(Cn2cc(C(F)(F)F)ccc2=O)cc1	-8.1% (inactive)
Cc1ccc(OCC(=O)Nc2ccc(NC(=O)c3ccccc3)cc2)cc1C	-12.6% (inactive)
Cc1cc(-c2ccc(C)c(S(=O)(=O)NCc3ccc(Br)cc3)c2)on1	72.5% (active)
Cc1ccc2c(Cl)cc(Cl)c(OCC(=O)NCc3ccco3)c2n1	101% (active)
CNC(=O)/C=C1\NC(C)(C)Cc2c1ccc1ccccc21	14.5% (inactive)
Cc1ccc(NC2=Nc3ccccc3N3C2=Nc2c(c(C)nn2-c2ccccc2)C3c2ccc(O)c(O)c2)cc1 (configuration not stated)	2.5% (inactive)
O=C1c2[nH]nc(-c3ccccc3O)c2C(c2ccccc2)N1Cc1ccco1 (configuration not stated)	-0.4% (inactive)
CCC(C)(C)c1ccc(OCCCC[n+]2ccccc2)c(C(C)(C)CC)c1	11.8% (inactive)
Cc1ccc2cc(CCNC(=O)c3cccc([N+](=O)[O-])c3)c(=O)[nH]c2c1	26.4% (inactive)
Nc1c(CO)nnn1-c1ccccc1	68.7% (active)
C(=N\Nc1nc2ccccc2[nH]1)/c1ccc2c(c1)OCCO2	-1.4% (inactive)
CCN(CC)c1ccc(N2C(=O)/C(=C\c3cccs3)SC2=S)cc1	-102% (inactive)
CCCCc1c(O)nc(SCC(=O)c2ccccc2)n(-c2ccccc2)c1=O	-1.5% (inactive)
Cc1ccc(-c2nc3cnccn3c2Nc2ccccc2)o1	-18.2% (inactive)
Cc1nn(C(=O)c2ccco2)c(C)c1Sc1ccc([N+](=O)[O-])cc1	-7.1% (inactive)
CC(C)Oc1cccc(C(=O)C2CCCN(Cc3cnn(C(C)C)c3)C2)c1 (configuration not stated)	-18.3% (inactive)
N#Cc1ccc(-c2nc3cc(C#N)c(C#N)cc3nc2-c2ccccc2)cc1C#N	48.5% (active)
Cc1ccc(C(=O)Nc2ccc(S(=O)(=O)Nc3cnc4ccccc4n3)cc2)cc1	-14.5% (inactive)

Structure (SMILES)	inhibition
O=C(CCCn1cc([N+](=O)[O-])cn1)Nc1cccnc1	-11.6% (inactive)
COc1ccc(C(NC(C)=O)c2cc(Cl)c3cccnc3c2O)cc1 (configuration not stated)	-6.4% (inactive)
Cc1cc(NC(=O)c2ccc(Br)o2)ccc1NC(=O)c1ccco1	-55.3% (inactive)
O=c1o[nH]c(-c2ccccc2)c1N=Nc1c(F)cccc1Cl	37% (active)
CN1C(=O)C(C)(C)c2cc(S(=O)(=O)NCCc3ccc(Cl)cc3)ccc21	-14.4% (inactive)
Cc1cccc(C)c1OCCNC(=O)c1ccc2ccccc2n1	53.9% (inactive)
CCn1c(=N)n(CC(O)c2ccco2)c2ccccc21 (configuration not stated)	11% (inactive)
CCCCN(C)CCNC(=O)c1cc2c(=O)[nH]c3ccccc3c2n1C	-7.1% (inactive)
CCN(c1ccccc1)S(=O)(=O)c1ccc2c(c1)CC(C)N2C(=O)C1CC1 (configuration not stated)	-12.9% (inactive)
CCOc1ccc(S(=O)(=O)N2CCCC(C(=O)N3CCN(CC)CC3)C2)cc1Cl (configuration not stated)	-13.6% (inactive)
Cc1ccc(CNC(=O)Cc2ccc(-n3cccc3)cc2)cc1	-32.1% (inactive)
Cc1ccc(NC(=O)c2sc3ccccc3c2Cl)nc1	-21.7% (inactive)
Cc1ccc(-c2noc(CCC(=O)NCc3ccco3)n2)cc1	-0.8% (inactive)
CN1CCN(CC(=O)Nc2nnc(-c3cccs3)s2)CC1	-26.2% (inactive)
c1csc(-c2nc(N3CCOCC3)c3ccccc3n2)c1	-9.5% (inactive)
COc1ccc(S(=O)(=O)NCc2ccncc2)cc1OC	24.7% (inactive)
O=C(N=C1SC2CS(=O)(=O)CC2N1c1ccc(OC(F)(F)F)cc1)C1CC1 (configuration not stated)	-27.3% (inactive)
COc1ccc(CNC(=O)CN(C(=O)CCC(=O)Nc2ccccn2)c2ccc3c(c2)OCO3)cc1	-19.9% (inactive)
COc1ccc(C(=O)N/C(=C\c2ccccc2)C(=O)Nc2ccc(C(=O)O)cc2)cc1	0.4% (inactive)
O=C1CSC(c2cn(-c3ccccc3)nc2-c2cc3ccccc3oc2=O)N1Cc1ccco1 (configuration not stated)	3.1% (inactive)
O=C(CN1CC[n+]2c(-c3cccs3)csc21)c1ccc(Br)cc1	5% (inactive)
Nc1nc(CCl)nc(N(c2ccccc2)c2ccccc2)n1	50.5% (active)
